Reference: PubChem BioAssay (Tox21)
Inconclusive results are not listed. Activity calls are given as the source filed them. Unless noted, calls follow the shape of the dose curve; as a rule, active = well fitted curve in the direction sought with a large enough effect in the repeat runs; inconclusive = weak or mixed curves; inactive = no such curve, though single readings can be large; an effect the other way counts as inactive or inconclusive.

Experiments:
[1] = qHTS assay for small molecules that induce genotoxicity in human embryonic kidney cells expressing luciferase-tagged ATAD5 (AID 651632); also: nearly all actives have a fitted effect of over 15% in size
Outline: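 HEK293T cells carrying a luciferase reporter tagged to ATAD5 were exposed to compound or DMSO vehicle for 16 hr at 37C, 5% CO2. Amplite was added, and after 30 min at room temperature luciferase activity was read as a marker of ATAD5 induction.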

[2] = qHTS assay for small molecule agonists of the p53 signaling pathway - cell viability (AID 651633; calls by dose curve;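 also: p53RE-bla HCT reporter cells with a stable beta-lactamase p53 reporter; series mostly up to about 83 µM; nearly all actives have a fitted effect of over 30% in size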)
Outline: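 Viability counter-read: CellTiter-Glo luminescence (30 min, room temperature) in the same p53RE-bla plates. These plates had been exposed to compounds for 16 h at 37 C.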

[3] = qHTS assay for small molecule disruptors of the mitochondrial membrane potential - cell viability (AID 720634; calls by dose curve;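 also: human HepG2 liver cancer cells; series mostly up to about 83 µM; nearly all actives have a fitted effect of over 20% in size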)
Outline: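 HepG2 cells seeded overnight at 37 C, then exposed to compound or DMSO for 1 hr at 37 C, 5% CO2. m-MPI dye added, then CellTiter-Glo for 30 min at room temperature; viability read as ATP luminescence.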

[4] = qHTS assay for small molecule disruptors of the mitochondrial membrane potential (AID 720635)
Outline: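 Mitochondrial membrane potential tracked with Mito-MPS dye, red aggregates (ex 540/em 590 nm) against green monomers (ex 490/em 535 nm). Compound treatment 1 hr at 37C, dye 30 min in HepG2.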

[5] = qHTS assay to test for compound auto fluorescence at 535 nm (green) in HepG2 cells (AID 720675)
[6] = qHTS assay to test for compound auto fluorescence at 460 nm (blue) in HEK293 cells (AID 720678)
Outline: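 HEK293 cells (2,000/well, medium with 10% dialyzed FBS) attached 4-5 hr, then exposed to compound overnight at 37C, 5% CO2. Blue fluorescence read at 405/460 nm, with triamterene as reference fluorophore.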

[7] = qHTS assay to test for compound auto fluorescence at 590 nm (red) in HEK293 cells (AID 720679)
Outline: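 HEK293 cells (2,000/well, 10% dialyzed FBS) attached 4-5 hr, then dosed with compound or DMSO and incubated overnight at 37C, 5% CO2. Red fluorescence read at 540/590 nm, Rose Bengal sodium as reference fluorophore.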

[8] = qHTS assay to test for compound auto fluorescence at 460 nm (blue) in HEK293 cell free culture (AID 720681)
Outline: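 Blue fluorescence (Ex 405/Em 460 nm, triamterene-equivalent) was read immediately after pin transfer of compound or DMSO into medium (DMEM, 10% FBS) without cells.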

[9] = qHTS assay to test for compound auto fluorescence at 590 nm (red) in HEK293 cell free culture (AID 720683)
Outline: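 Red-channel autofluorescence of compounds in culture medium (DMEM, 10% FBS), no cells, measured at 540/590 nm. Rose Bengal sodium is the reference fluorophore for equivalence.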

[10] = qHTS assay to test for compound auto fluorescence at 590 nm (red) in HepG2 cell free culture (AID 720684)
Outline: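 Steps: dispense MEM/10% FBS medium, no cells; pin compound or DMSO vehicle; read red channel, Ex/Em 540/590 nm. Output given as Rose Bengal sodium equivalents.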

[11] = qHTS assay to test for compound auto fluorescence at 460 nm (blue) in HepG2 cell free culture (AID 720685)
Outline: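 Compound (23 nL) or DMSO pinned into cell-free MEM with 10% FBS; blue fluorescence read at 405/460 nm excitation/emission, expressed as auto-fluorescence equivalency to triamterene.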

[12] = qHTS assay to test for compound auto fluorescence at 535 nm (green) in HepG2 cell free culture (AID 720686)
[13] = qHTS assay to test for compound auto fluorescence at 460 nm (blue) in HepG2 cells (AID 720687)
Outline: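 Blue-channel autofluorescence (Ex/Em 405/460 nm, triamterene-equivalent) was measured after 1 hr compound exposure at 37 C, 5% CO2. Cells were HepG2, plated overnight at 37 C in MEM plus 10% FBS.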

[14] = biological target: Glucocorticoid receptor (Homo sapiens) (UniProt P04150); test: qHTS assay to identify small molecule agonists of the glucocorticoid receptor (GR) signaling pathway (AID 720691; active = well fitted activation curve with a large enough effect in the signal ratio in the repeat runs, not every such curve was filed as active; the % refers to the signal ratio)
Outline: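 GR-bla HeLa cells (beta-lactamase reporter under glucocorticoid response element) were plated 4 h at 37 C/5% CO2, given compounds in DMSO, and incubated 18 h at 37 C. LiveBLAzer B/G FRET substrate was added for 2 h at room temperature, then fluorescence intensity read.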

[15] = biological target: Glucocorticoid receptor (Homo sapiens) (UniProt P04150); test: qHTS assay to identify small molecule antagonists of the glucocorticoid receptor (GR) signaling pathway (AID 720692; active = well fitted inhibition curve with a large enough effect in the signal ratio in the repeat runs, not every such curve was filed as active; the % refers to the signal ratio)
Outline: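 GR-bla HeLa cells (beta-lactamase reporter under glucocorticoid response element) were pre-plated 4 h at 37 C, treated with compounds plus 5 nM dexamethasone (final) for 18 h, then read by LiveBLAzer B/G FRET fluorescence after 2 h.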

[16] = qHTS assay to identify small molecule antagonists of the glucocorticoid receptor (GR) signaling pathway - cell viability counter screen (AID 720693); also: nearly all actives have a fitted effect of over 55% in size
[17] = qHTS assay for identifying genotoxic compounds that show differential cytotoxicity against isogenic chicken DT40 cell lines with known DNA damage response pathways - wild type cell line (AID 743012); also: nearly all actives have a fitted effect of over 60% in size
Outline: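 Parental DNA repair-proficient DT40 cells, 300 per well, were pre-incubated ~0.5 h at 37 C/5% CO2, pin-dosed with compounds in DMSO, then incubated 40 h. Viability was read as CellTiter-Glo luminescence after 30 min at room temperature.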

[18] = qHTS assay for identifying genotoxic compounds that show differential cytotoxicity against isogenic chicken DT40 cell lines with known DNA damage response pathways - Rev3 mutant cell line (AID 743014); also: nearly all actives have a fitted effect of over 55% in size
[19] = qHTS assay for identifying genotoxic compounds that show differential cytotoxicity against isogenic chicken DT40 cell lines with known DNA damage response pathways - Rad54/Ku70 mutant cell line (AID 743015); also: nearly all actives have a fitted effect of over 60% in size
[20] = qHTS assay to identify small molecule antagonists of the androgen receptor (AR) signaling pathway - cell viability counter screen (AID 743033; also: nearly all actives have a fitted effect of over 45% in size)
[21] = qHTS assay to identify small molecule antagonists of the androgen receptor (AR) signaling pathway using the MDA cell line - cell viability counter screen (AID 743041; also: nearly all actives have a fitted effect of over 45% in size)
Outline: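 Cells were plated at 3,000 per well and left 5 h. Compounds in DMSO were then pinned in, followed by R1881. After 16 h at 37C, CellTiter-Fluor fluorescence gave viability.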

[22] = qHTS assay to identify small molecule antagonists of the thyroid receptor (TR) signaling pathway - cell viability counter screen (AID 743064); also: nearly all actives have a fitted effect of over 50% in size
Outline: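 In rat pituitary GH3.TRE-Luc reporter cells co-exposed to compound and 1 nM T3 for 23.5 h, cytotoxicity was assessed with CellTiter-Fluor in the same wells, read by fluorescence.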

[23] = qHTS assay to identify small molecule antagonists of the thyroid receptor (TR) signaling pathway (AID 743065); also: series mostly up to about 70 µM; nearly all actives have a fitted effect of over 55% in size
Outline: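 Antagonism measured as loss of luciferase signal in GH3 cells stably carrying a TRE-luciferase reporter, co-treated with compound and T3 (1 nM final) for 23.5 h at 37 C. Viability was read in the same well by CellTiter-Fluor.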

[24] = tested on: thyroid hormone receptor (rat, GH3 cells); test: qHTS assay to identify small molecule agonists of the thyroid receptor (TR) signaling pathway (AID 743066; calls by dose curve)
[25] = biological target: Estrogen receptor (Homo sapiens) (UniProt P03372); test: qHTS assay to identify small molecule antagonists of the estrogen receptor alpha (ER-alpha) signaling pathway (AID 743069; active = well fitted curve in the direction sought with a large enough effect in the signal ratio in the repeat runs, not every such curve was filed as active; the % refers to the signal ratio)
Outline: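 ER-alpha-UAS-bla GripTite HEK293 line; 2% charcoal-stripped FBS overnight; plated, 4 hr 37C/5% CO2; cpd in DMSO + 17beta-estradiol, 18 hr 37C; LiveBLAzer B/G FRET substrate 2 hr RT; fluorescence intensity.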

[26] = qHTS assay to identify small molecule antagonists of the estrogen receptor alpha (ER-alpha) signaling pathway - cell viability counter screen (AID 743074; calls by dose curve;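 also: HEK293 cells carrying ER-alpha-UAS-bla reporter stimulated with 17beta-estradiol; nearly all actives have a fitted effect of over 45% in size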)
[27] = biological target: Estrogen receptor (Homo sapiens) (UniProt P03372); test: qHTS assay to identify small molecule agonists of the estrogen receptor alpha (ER-alpha) signaling pathway (AID 743075; calls by dose curve;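 also: HEK293 GripTite cells with ER-alpha and UAS-driven beta-lactamase reporter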)
[28] = biological target: Estrogen receptor (Homo sapiens) (UniProt P03372); test: qHTS assay to identify small molecule agonists of the estrogen receptor alpha (ER-alpha) signaling pathway using the BG1 cell line (AID 743079); also: nearly all actives have a fitted effect of over 20% in size
[29] = qHTS assay to identify small molecule antagonists of the estrogen receptor alpha (ER-alpha) signaling pathway using the BG1 cell line (AID 743080; calls by dose curve;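 also: BG1 cells stimulated with 17beta-estradiol alongside compound; series mostly up to about 70 µM; nearly all actives have a fitted effect of over 25% in size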)
Outline: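 BG1-Luc-4E2 cells (endogenous full-length ER-alpha, 4xERE luciferase) hormone-starved 5 days in charcoal-stripped FBS, plated 4,000/well for 24 h, then compound plus 17beta-estradiol for 21.5 h at 37 C; ONE-Glo luminescence read.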

[30] = qHTS assay to identify small molecule antagonists of the estrogen receptor alpha (ER-alpha) signaling pathway using the BG1 cell line - cell viability counter screen (AID 743081);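 also: compound given together with 17beta-estradiol as the ER stimulus; series mostly up to about 70 µM; nearly all actives have a fitted effect of over 45% in size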
[31] = biological target: Aromatase (Homo sapiens) (UniProt P11511); test: qHTS assay to identify aromatase inhibitors (AID 743083); also: series mostly up to about 70 µM; nearly all actives have a fitted effect of over 55% in size
[32] = qHTS assay to identify aromatase inhibitors - cell viability counter screen (AID 743084)
[33] = biological target: Aryl hydrocarbon receptor (Homo sapiens) (UniProt P35869); test: qHTS assay to identify small molecule that activate the aryl hydrocarbon receptor (AhR) signaling pathway (AID 743085);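 also: HG2L7.5c1 human HepG2 liver cells with stably integrated DRE-driven firefly reporter; series mostly up to about 70 µM; nearly all actives have a fitted effect of over 15% in size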
Outline: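 AhR agonist activity is inferred from enhanced light output of a DRE-controlled firefly luciferase reporter in HepG2 cells, measured with ONE-Glo following 24 h treatment at 37C.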

[34] = qHTS assay to identify small molecule that activate the aryl hydrocarbon receptor (AhR) signaling pathway - cell viability counter screen (AID 743086)
Outline: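 Cytotoxicity counter screen: CellTiter-Fluor signal (30 min, 37 C) in 4000 HepG2 cells/well carrying the DRE-luciferase reporter, following 24 h compound exposure at 37 C.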

[35] = biological target: Peroxisome proliferator-activated receptor gamma (Homo sapiens) (UniProt P37231); test: qHTS assay to identify small molecule agonists of the peroxisome proliferator-activated receptor gamma (PPARg) signaling pathway (AID 743094; active = well fitted activation curve with a large enough effect in the signal ratio in the repeat runs, not every such curve was filed as active; the % refers to the signal ratio)
Outline: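 GeneBLAzer PPARg UAS-bla HEK293H cells carrying a stably integrated beta-lactamase reporter were pre-incubated 5 h at 37C, then exposed to compounds in DMSO for 17 h at 37C; LiveBLAzer B/G FRET substrate was added for 1 h at room temperature and fluorescence read.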

[36] = biological target: Acetylcholinesterase (Homo sapiens) (UniProt P22303); test: Acetylcholinesterase (AChE) small molecule antagonists: enzyme-based qHTS assay (AID 1347397; calls by dose curve; also: nearly all actives have a fitted effect of over 55% in size); conditions: Potency: AChE enzyme activity inhibition; outcome: AChE enzyme activity inhibition
Outline: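 rhAChE 50 mU/mL (dispensed) + cpd or DMSO, 30 min RT; add DTNB/acetylthiocholine cocktail, 10 min RT; colorimetric thiocholine readout. qHTS, 1536-well format.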

[37] = biological target: Acetylcholinesterase (Homo sapiens) (UniProt P22303); test: Acetylcholinesterase (AChE) small molecule antagonists: fluorescence cell-based qHTS assay (AID 1347398; calls by dose curve; also: nearly all actives have a fitted effect of over 50% in size); conditions: Potency: AChE activity; outcome: AChE activity
Outline: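 Read-out is Thiolite Green fluorescence at Ex/Em = 490/520 nm, formed by reaction with thiocholine released when cellular AChE in SH-SY5Y cells hydrolyzes acetylthiocholine. Compounds were preincubated 30 min at 37 C before substrate.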

[38] = biological target: Acetylcholinesterase (Homo sapiens) (UniProt P22303); test: Acetylcholinesterase (AChE) small molecule antagonists: enzyme-based qHTS assay with human liver microsomes (AID 1347399; calls by dose curve; also: nearly all actives have a fitted effect of over 60% in size); conditions: Potency: qHTS inhibition; outcome: qHTS inhibition
Outline: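 Recombinant human AChE (50 mU/mL in the enzyme mix) and human liver microsomes (0.25 mg/mL final) were preincubated with compound and NADPH (0.25 mg/mL final) for 30 min at 37 C. Acetylthiocholine/DTNB was then added; thiocholine was read colorimetrically after 10 min at room temperature.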

Measured: Potency

Sequence of Acetylcholinesterase (Homo sapiens) (P22303 whole entry, looked up): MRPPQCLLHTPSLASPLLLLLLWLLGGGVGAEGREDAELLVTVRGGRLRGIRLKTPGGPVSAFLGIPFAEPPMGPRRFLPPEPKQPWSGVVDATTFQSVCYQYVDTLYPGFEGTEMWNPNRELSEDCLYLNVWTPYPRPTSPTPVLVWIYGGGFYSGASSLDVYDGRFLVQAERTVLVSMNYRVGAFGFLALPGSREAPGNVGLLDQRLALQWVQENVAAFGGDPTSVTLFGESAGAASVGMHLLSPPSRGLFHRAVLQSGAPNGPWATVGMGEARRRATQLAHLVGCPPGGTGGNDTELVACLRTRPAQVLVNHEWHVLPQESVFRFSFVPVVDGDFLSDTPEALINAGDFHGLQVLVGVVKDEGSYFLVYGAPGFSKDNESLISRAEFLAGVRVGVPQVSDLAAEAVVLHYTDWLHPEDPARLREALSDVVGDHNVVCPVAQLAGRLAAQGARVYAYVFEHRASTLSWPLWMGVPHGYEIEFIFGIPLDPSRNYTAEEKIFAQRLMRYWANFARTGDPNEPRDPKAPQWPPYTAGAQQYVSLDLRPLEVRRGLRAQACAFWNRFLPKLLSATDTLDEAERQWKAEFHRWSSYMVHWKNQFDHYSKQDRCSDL
Sequence of Estrogen receptor (Homo sapiens) (P03372 whole entry, looked up): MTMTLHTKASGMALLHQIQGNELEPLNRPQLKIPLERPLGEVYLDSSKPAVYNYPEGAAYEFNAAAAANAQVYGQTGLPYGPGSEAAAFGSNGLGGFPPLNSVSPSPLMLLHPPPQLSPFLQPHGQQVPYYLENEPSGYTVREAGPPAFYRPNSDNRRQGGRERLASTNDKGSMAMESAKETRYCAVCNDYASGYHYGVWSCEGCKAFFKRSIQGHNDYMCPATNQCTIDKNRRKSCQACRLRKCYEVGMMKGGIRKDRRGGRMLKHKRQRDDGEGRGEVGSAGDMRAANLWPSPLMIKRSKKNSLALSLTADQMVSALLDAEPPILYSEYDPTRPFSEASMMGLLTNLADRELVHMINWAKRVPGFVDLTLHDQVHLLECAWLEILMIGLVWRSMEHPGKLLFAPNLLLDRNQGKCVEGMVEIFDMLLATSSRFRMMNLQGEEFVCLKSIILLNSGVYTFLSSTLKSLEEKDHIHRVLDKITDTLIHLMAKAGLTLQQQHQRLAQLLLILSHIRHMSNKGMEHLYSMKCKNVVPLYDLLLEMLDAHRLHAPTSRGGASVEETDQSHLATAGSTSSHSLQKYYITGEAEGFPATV
Sequence of Glucocorticoid receptor (Homo sapiens) (P04150 whole entry, looked up): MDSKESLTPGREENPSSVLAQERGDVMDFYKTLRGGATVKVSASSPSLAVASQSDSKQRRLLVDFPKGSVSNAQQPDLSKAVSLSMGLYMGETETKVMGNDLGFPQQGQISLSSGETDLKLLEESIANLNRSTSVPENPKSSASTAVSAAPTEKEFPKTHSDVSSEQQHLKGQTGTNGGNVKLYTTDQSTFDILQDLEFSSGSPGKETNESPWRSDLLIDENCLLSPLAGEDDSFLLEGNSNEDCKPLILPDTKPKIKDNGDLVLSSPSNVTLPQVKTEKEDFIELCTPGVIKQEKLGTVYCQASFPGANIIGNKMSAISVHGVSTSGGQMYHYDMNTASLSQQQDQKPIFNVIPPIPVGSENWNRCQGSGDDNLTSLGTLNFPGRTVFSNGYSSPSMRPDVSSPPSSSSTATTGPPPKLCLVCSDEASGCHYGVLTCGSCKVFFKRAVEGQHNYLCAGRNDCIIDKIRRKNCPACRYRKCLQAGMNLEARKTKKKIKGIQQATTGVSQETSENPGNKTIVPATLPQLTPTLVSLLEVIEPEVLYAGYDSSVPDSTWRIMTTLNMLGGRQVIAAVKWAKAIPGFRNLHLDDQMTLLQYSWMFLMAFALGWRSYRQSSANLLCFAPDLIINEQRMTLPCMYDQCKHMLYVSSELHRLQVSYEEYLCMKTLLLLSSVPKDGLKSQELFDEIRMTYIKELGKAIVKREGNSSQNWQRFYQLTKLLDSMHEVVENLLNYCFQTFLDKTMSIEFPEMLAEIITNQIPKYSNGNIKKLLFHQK
Sequence of Aromatase (Homo sapiens) (P11511 whole entry, looked up): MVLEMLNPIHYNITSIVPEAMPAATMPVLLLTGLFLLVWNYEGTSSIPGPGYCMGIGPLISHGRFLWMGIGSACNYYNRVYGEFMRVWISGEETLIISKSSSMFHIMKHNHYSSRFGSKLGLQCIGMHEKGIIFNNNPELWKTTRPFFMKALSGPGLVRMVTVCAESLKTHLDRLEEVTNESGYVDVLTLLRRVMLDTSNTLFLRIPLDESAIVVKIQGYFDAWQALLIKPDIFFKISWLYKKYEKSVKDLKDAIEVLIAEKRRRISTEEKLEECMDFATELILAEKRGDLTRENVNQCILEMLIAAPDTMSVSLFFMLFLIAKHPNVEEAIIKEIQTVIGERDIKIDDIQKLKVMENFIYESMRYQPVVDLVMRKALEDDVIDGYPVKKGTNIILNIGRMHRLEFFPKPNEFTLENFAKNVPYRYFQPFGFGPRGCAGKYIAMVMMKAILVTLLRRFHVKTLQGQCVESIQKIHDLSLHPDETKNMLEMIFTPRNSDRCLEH
Sequence of Aryl hydrocarbon receptor (Homo sapiens) (P35869 whole entry, looked up): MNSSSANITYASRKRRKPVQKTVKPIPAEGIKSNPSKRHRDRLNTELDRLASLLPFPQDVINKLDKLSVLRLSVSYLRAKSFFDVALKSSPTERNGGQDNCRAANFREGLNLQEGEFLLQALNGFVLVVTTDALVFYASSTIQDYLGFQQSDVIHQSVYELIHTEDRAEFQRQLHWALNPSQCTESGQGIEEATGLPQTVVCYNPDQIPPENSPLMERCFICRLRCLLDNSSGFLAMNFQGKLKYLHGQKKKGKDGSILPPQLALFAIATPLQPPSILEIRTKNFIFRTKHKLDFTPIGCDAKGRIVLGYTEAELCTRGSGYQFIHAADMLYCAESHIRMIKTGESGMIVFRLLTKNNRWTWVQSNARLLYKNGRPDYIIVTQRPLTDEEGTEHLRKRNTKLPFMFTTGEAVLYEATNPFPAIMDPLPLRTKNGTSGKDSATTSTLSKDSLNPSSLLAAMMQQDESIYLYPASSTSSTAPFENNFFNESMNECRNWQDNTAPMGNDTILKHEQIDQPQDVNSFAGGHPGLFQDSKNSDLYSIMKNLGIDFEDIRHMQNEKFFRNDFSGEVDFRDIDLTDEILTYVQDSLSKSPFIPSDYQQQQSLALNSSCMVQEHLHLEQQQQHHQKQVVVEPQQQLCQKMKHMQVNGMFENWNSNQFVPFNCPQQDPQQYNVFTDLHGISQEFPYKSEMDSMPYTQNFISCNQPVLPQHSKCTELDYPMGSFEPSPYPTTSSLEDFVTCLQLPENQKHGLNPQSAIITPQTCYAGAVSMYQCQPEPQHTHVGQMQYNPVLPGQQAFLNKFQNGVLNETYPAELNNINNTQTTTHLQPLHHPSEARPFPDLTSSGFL
Sequence of Peroxisome proliferator-activated receptor gamma (Homo sapiens) (P37231 whole entry, looked up): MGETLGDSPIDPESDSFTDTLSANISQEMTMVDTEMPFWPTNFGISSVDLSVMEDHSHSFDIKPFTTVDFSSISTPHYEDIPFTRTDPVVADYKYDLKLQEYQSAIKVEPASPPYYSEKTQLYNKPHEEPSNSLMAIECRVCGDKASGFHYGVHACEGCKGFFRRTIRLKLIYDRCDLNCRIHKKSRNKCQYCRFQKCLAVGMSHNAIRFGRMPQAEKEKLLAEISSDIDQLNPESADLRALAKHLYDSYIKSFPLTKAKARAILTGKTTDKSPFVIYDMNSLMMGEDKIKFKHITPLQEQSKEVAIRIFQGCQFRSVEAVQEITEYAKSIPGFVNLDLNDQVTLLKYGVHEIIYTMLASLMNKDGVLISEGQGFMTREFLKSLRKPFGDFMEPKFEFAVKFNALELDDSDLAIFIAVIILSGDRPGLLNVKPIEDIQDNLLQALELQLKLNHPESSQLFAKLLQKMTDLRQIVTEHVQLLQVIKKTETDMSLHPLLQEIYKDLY

CCOC(=O)C1(c2ccccc2)CCCN(C)CC1 (stereo unspecified)
inactive: [1] | [2] | [3] | [4] | [5] | [6] | [7] | [8] | [9] | [10] | [11] | [12] | [13] | [14] | [15] | [16] | [17] | [18] | [19] | [20] | [21] | [22] | [23] | [24] | [25] | [26] | [27] | [28] | [29] | [30] | [31] | [32] | [33] | [34] | [35]

C=CCc1cc(OC)c(O)c(C(=O)NCCO)c1
inactive: [36] | [37] | [38]

CC1(C)Oc2ccc(C#N)cc2[C@@H](N2CCCC2=O)[C@@H]1O
inactive: [36] | [37] | [38]
